High-throughput results deposited in PubChem by several laboratories.
Compounds with a hit are over-represented: about 3.6% of the library has one in this group of screens.
Mdm2 MdmX PPI – human Mdm2/MdmX binding inhibition; O15151+Q00987; SaOS-2 split-luciferase Mdm2/MdmX complementation, luminescence; inhibition, % at 8 µM; 3% of 330,000 active; AID 485346;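 active = inhibition of at least 50% at 8 µM in the primary screen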
CF NFkB inh – cystic fibrosis NF-kB activation inhibition. KKLEB NF-kB-GFP reporter, PAF-induced, GFP fluorescence overnight. inhibition, % at 5 µM. 0.86% of 360,000 active;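 active = at least 50% inhibition at 5 µM, scaled per plate between neutral and stimulator controls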;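 also: PAF is a Pseudomonas aeruginosa culture filtrate used as stimulus; plate controls were PAF-stimulated DMSO wells for no effect and unstimulated DMSO wells for full effect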
Peg3 prom inh-1 – inhibitors of Peg3 promoter; HeLa PEG-Prom luciferase reporter, luminescence, overnight; inhibition, % at 20 µM; 1.7% of 360,000 active; AID 588405;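 active = inhibition of at least 50% at 20 µM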
HSP90 refold inh – blocks HSP90-mediated luciferase refolding in reticulocyte lysate. Rabbit reticulocyte lysate, luciferase refolding luminescence, 3 h. AID 1789. inhibition, % at 5.6 µM. 0.91% of 290,000 active;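 active = inhibition above the screen-wide mean plus 3 SD, computed separately per campaign, cut at about 16% in these data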;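 also: 0% = DMSO wells and 100% = 60 µM geldanamycin wells; inhibitors lower the luminescence because luciferase stays unfolded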
LGR2 antag – inhibitors of bursicon-induced Drosophila LGR2 receptor cAMP signaling; HEK293 LGR2, CRE-luciferase, bursicon-stimulated, 4 h; inhibition, % at 9.99 µM; 0.35% of 380,000 active;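 active = drop in luminescence signal, shown as inhibition above about 50% in the replicate tests, limit read from the data, passing the limit was not always enough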;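 also: agonist challenge used bursicon conditioned medium at about half maximal strength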
KKLEB cytotox – counter-screen for CF NF-kB inhibitors: cytotoxicity. KKLEB CF airway cells viability, ATPlite luminescence, overnight; hits give low values; cells stimulated with P. aeruginosa culture filtrate. activity change (cytotoxicity), % at 5 µM. 0.36% of 360,000 active. AID 602141;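 active = corrected activity change at or below -50% at 5 µM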
Mdm2-MdmX conf – confirmation of human Mdm2/MdmX interaction inhibitors. shares compounds with Mdm2 MdmX PPI. Mdm2-MdmX binding, luminescent assay. inhibition, % at 8 µM. 55% of 10,000 active. AID 489028; in the data active = inhibition above about 40%
Full FLuc ctr – full-length luciferase inhibition in Mdm2/MdmX counter-screen. AID 504607. 77% of 6,200 active. inhibition, % at 8 µM. shares compounds with Mdm2 MdmX PPI. SaOS-2 full-length luciferase counterscreen, luminescence;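 active = mean inhibition at 8 µM reaching about 37%, which flags the compound as non-specific, limit read from the data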;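 also: p53-null SaOS-2 cells with luciferase driven by a doxycycline-inducible promoter; compound on cells about two nights before reading with doxycycline added after day one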
Peg3 prom inh-2 – confirmation of Peg3 promoter inhibitors; shares compounds with Peg3 prom inh-1; HeLa PEG-Prom luciferase reporter, luminescence, overnight; inhibition, % at 20 µM; 84% of 1,300 active;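 active = at 20 µM dose, 40% or more inhibition averaged across four replicates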
* = called active by the depositor.

What do the screens show for `Cc1ccc(C)c(NP(=O)(Oc2ccccc2)Oc2ccccc2)c1`?
Mdm2 MdmX PPI: 58*; CF NFkB inh: 97*; Peg3 prom inh-1: 63*; HSP90 refold inh: 4; LGR2 antag: 7; KKLEB cytotox: -67*; Mdm2-MdmX conf: 72*; Full FLuc ctr: 68*; Peg3 prom inh-2: 67*

How did CC1=CC2/C=C(\C)CCC(O)C(O)/C=C/C(=O)C23C(=O)NC(CC(C)C)C3C1C (centres undefined) do in these assays?
Mdm2 MdmX PPI: 100*; CF NFkB inh: 92*; Peg3 prom inh-1: 108*; HSP90 refold inh: 3; KKLEB cytotox: -64*; Mdm2-MdmX conf: 100*; Full FLuc ctr: 51*; Peg3 prom inh-2: 98*

How did O=[N+]([O-])c1ccc(NC2CCCC2)c2ccncc12 do in these assays?
Mdm2 MdmX PPI: 44; CF NFkB inh: 28; Peg3 prom inh-1: 26; HSP90 refold inh: -4; KKLEB cytotox: -7

How did COc1cc2nc(CN3CC=C(c4ccccc4)CC3)[nH]c(=O)c2cc1OC do in these assays?
Mdm2 MdmX PPI: 79*; CF NFkB inh: 69*; Peg3 prom inh-1: 102*; LGR2 antag: -2; KKLEB cytotox: -7; Mdm2-MdmX conf: 68*; Full FLuc ctr: 113*; Peg3 prom inh-2: 94*

Results for O=C(O)[C@@H]1[C@@H](CO)[C@@H]2Cn3c(ccc(C4=CCCCC4)c3=O)[C@H]1N2CCc1ccccc1 ?
LGR2 antag: -8

What do the screens show for `Cc1cc(C)cc(N2C(=O)NC(=O)/C(=C\c3cccn3-c3ccc(Cl)cc3)C2=O)c1`?
Mdm2 MdmX PPI: 69*; CF NFkB inh: 20; Peg3 prom inh-1: 104*; HSP90 refold inh: -1; KKLEB cytotox: 4; Mdm2-MdmX conf: 56*; Full FLuc ctr: 79*; Peg3 prom inh-2: 56*

Results for C[C@@H]1O[C@@H](O[C@@H]2C=C3CCC4C(CC[C@]5(C)[C@@H](c6ccc(=O)oc6)CC[C@]45O)[C@@]3(C)CC2)[C@H](O)[C@H](O)[C@H]1O (some centres undefined) ?
Mdm2 MdmX PPI: 83*; CF NFkB inh: 88*; Peg3 prom inh-1: 95*; LGR2 antag: 0; KKLEB cytotox: -62*; Mdm2-MdmX conf: 81*; Full FLuc ctr: 49*; Peg3 prom inh-2: 97*

How did O=[N+]([O-])c1cc(F)c(N2CCCCCC2)cc1N1CCNCC1 do in these assays?
Mdm2 MdmX PPI: 52*; CF NFkB inh: 26; Peg3 prom inh-1: 99*; HSP90 refold inh: 5; LGR2 antag: 7; KKLEB cytotox: -23; Mdm2-MdmX conf: 27; Peg3 prom inh-2: 97*

Results for O=C(Cc1cccnc1)N1CCCCN2[C@H](C1)[C@@H](c1ccc(/C=C/c3ccccc3)cc1)[C@@H]2CO ?
LGR2 antag: 6

Results for NC(Cc1ccccc1)c1csc(Nc2ccccn2)n1 (centres undefined) ?
CF NFkB inh: -8; Peg3 prom inh-1: -169; LGR2 antag: -21; KKLEB cytotox: 7

Results for CCOc1ccc(-n2c(-c3cccs3)nc3ccccc3c2=O)cc1 ?
Mdm2 MdmX PPI: 20; CF NFkB inh: 8; Peg3 prom inh-1: 13; HSP90 refold inh: 1; LGR2 antag: 5; KKLEB cytotox: -11

How did O=[N+]([O-])c1ccc(NC2CCN(Cc3ccccc3)CC2)c2ccncc12 do in these assays?
Mdm2 MdmX PPI: 64*; CF NFkB inh: -18; Peg3 prom inh-1: 67*; HSP90 refold inh: 0; LGR2 antag: 4; KKLEB cytotox: -8; Mdm2-MdmX conf: 36; Peg3 prom inh-2: 78*

Results for COc1ccc(CN2C(=O)NC(=O)/C(=C\c3ccco3)C2=O)cc1 ?
Mdm2 MdmX PPI: 9; CF NFkB inh: 23; Peg3 prom inh-1: 29; HSP90 refold inh: -1; LGR2 antag: -25; KKLEB cytotox: -13

What do the screens show for `CCCN1[C@@H]2c3ccc(-c4cccc(OC)c4)c(=O)n3C[C@H]1[C@H](CO)[C@H]2C(=O)OC`?
LGR2 antag: -8
